A selection: hits, their analogues and other compounds. The true share with any hit is near 5.2%.
Coupling enz – inhibits coupling enzyme system, counter-screen for aldolase hits; coupling enzyme system counterscreen, AmpLite Red fluorescence; 290,000 tested, 0.67% active; activity change, negative = inhibition, % at 58.2 µM, hits read low; AID 2472; in the data active = activity change below about -30%
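First, compound is pin-transferred into glyceraldehyde-3-phosphate coupling-enzyme reagent at 57.5 uM final and held 10 min at RT. Next, substrate, coupling system and AmpLite Red are added. After 20 min RT, fluorescence (525/598 nm) is read.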
Sfp PPTase inh – Sfp phosphopantetheinyl transferase inhibition; Biochemical Sfp PPTase activity, qHTS; AID 1490; Q9F4F7; Potency, µM, for inactives: largest response in the series, negative = inhibition, hits mostly inhibitors; 310,000 tested, 3.5% active;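 also: the enzyme is Sfp with the accession as filed and its product quenches rhodamine fluorescence; potency is read from the fitted curve at half-maximal effect; 0% = enzyme reaction without inhibitor and -100% = no enzyme wells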
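Reaction rates are the 30-min fluorescence difference (ex 525, em 598 nm) in wells containing 15 nM Sfp, 5 uM rhodamine-CoA and 12.5 uM BHQ-2-YbbR at pH 7.6 with 10 mM MgCl2.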
Tau fluor counter – counter-screen for tau fibril formation inhibitors; 280,000 tested, 0.93% active; tau K18 P301L Alexa594 fluorescence, heparin fibrillization; Potency, µM (top dose mostly 57.7 µM), for the others: top-dose activity change, negative = decrease; also: potency is read from the fitted curve at half-maximal effect; nearly all actives have a fitted effect of over 55% in size
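Human K18 P301L tau (15 uM unlabeled plus 0.24 uM Alexa 594-labeled, final) in 100 mM sodium acetate pH 7 was mixed with compound and 20 uM heparin and incubated 6 hr at 37 C.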
Tau ThT inhib – inhibitors of human tau fibril formation, thioflavin T binding. P10636. recombinant tau K18 P301L (four-repeat tau fragment), heparin-induced fibrillization, ThT fluorescence. Potency, µM (top dose mostly 57.4 µM), for the others: top-dose activity, negative = inhibition, usual class: inhibitors. 270,000 tested, 2.1% active. AID 1460; also: potency is read from the fitted curve at half-maximal effect; nearly all actives have a fitted effect of over 55% in size
Target sequence (P10636 561-689 P618L limits assumed): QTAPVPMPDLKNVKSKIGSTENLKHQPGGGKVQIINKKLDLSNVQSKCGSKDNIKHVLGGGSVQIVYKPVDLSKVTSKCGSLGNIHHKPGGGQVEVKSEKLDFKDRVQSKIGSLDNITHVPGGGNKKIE
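K18 P301L tau (15 uM + 0.24 uM Alexa 594-tagged), heparin 20 uM, NaOAc pH 7, 6 h 37 C; ThT 30 uM, 1 h RT, ex 450/em 510 nm.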
Tau FP inhib – inhibitors of human tau fibril formation | AID 1468 | K18 P301L tau heparin fibrillization, Alexa594 FP, 6 h | P10636 | 280,000 tested, 0.39% active | Potency, µM (series often up to 57.7 µM), for the others: at the top dose activity, negative = inhibition, hits mostly inhibitors; also: potency is read from the fitted curve at half-maximal effect; nearly all actives have a fitted effect of over 55% in size
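K18 P301L tau (15 uM unlabeled/0.24 uM Alexa 594-labeled, final) + compound + heparin 20 uM final; 100 mM NaOAc pH 7; 6 hr 37 C; ThT 30 uM final added, 1 hr RT; FP ex 555/em 632 nm.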
The depositor's hits bear a star; ? = inconclusive; · = no result shown; [ ] = another dose, or the depositor's remark. Unless noted, calls follow the shape of the dose curve; as a rule, active = well fitted curve in the direction sought with a large enough effect; inconclusive = small, poorly fitted or top-dose-only effect, or another doubt; inactive = no such curve, though single readings can be large; an effect the other way counts as inactive or inconclusive. Unless noted, % is scaled to controls: 0 for no effect and ±100 for the full control effect.

SMILES	Coupling enz	Sfp PPTase inh	Tau fluor counter	Tau ThT inhib	Tau FP inhib
C#CCCCO/N=C1/C[C@@H](O)[C@@H](O)[C@@H]2[C@@H]3C(=O)N(C4CCCCC4)C(=O)[C@H]3CC[C@H]12	3	19%	-11%[11.6 µM]	2%[11.5 µM]	?
CC(C)CCNC(=O)C(CC(C)C)NC(=O)C1OC1C(=O)O (centres undefined)	1	1%	·	·	·
COc1ccc(NC(=O)C(C(C)C)N2Cc3ccccc3C2=O)cc1 (centres undefined)	·	·	-11%	-9%	6%
CCOC(=O)c1c(C)n(C)c2cc(Br)c(O)c(O)c12	-5	79µM*	-23%	?	-10%
O=C(c1ccc2c(c1)N(Cc1ccccc1)CCS2)N1CCCCC1	7	40µM*	-16%	?	6%
CC(C)=CCc1c(O)cc2oc3c(CC=C(C)C)c(O)c(O)c(CC=C(C)C)c3c(=O)c2c1O	-10	-5%	14µM*[quencher]	?	-5%
Cc1ccccc1-c1nn2c(=O)cc(CN3CCN(S(=O)(=O)c4ccc(Cl)cc4)CC3)nc2s1	·	·	-13%	-8%	-7%
CCOc1cc(/C=N\Nc2nc(-c3ccc(C)cc3)c(NC(C)=O)s2)ccc1O	-4	-11%	?	20µM*	10%
O=C(Nc1cccnc1)Nc1cc(Cl)cc(Cl)c1	-1	?	?	?	25µM*
COc1cc(Cl)c(C)cc1NC(=O)CSc1cc(-c2ccccc2)nc(C)n1	·	·	-19%	?	-10%
CCOC(=O)c1ccc(NC(=O)c2cn(-c3ccccc3)nc2-c2ccncc2)cc1	-3	1%	?	-4%	28µM*
Cc1ccc(Nc2nc3ccccc3s2)c(C)c1	-8	-7%	-23%	-18%	8%
CCCNc1nc(N2CCOCC2)nc(N2CCOCC2)n1	1	18%	4%	2%	0%
Cc1ccc(C(=O)NCCN2C3=NC[C@@H](Cc4ccccc4)N3C[C@H]2Cc2ccc(O)cc2)cc1Br	0	45µM*	-15%	?	5%
O=c1c(-c2ccc(F)cc2)nc2cnc(N3CCNCC3)nc2n1Cc1ccc(F)cc1	2	?	·	·	·
COc1ccc(OCCOCCOc2ccc(C)cc2[N+](=O)[O-])cc1	-3	6%	-17%	-17%	-8%
COc1ccc(CN(C)c2ccc(-c3nc(C)no3)cc2[N+](=O)[O-])cc1	·	·	-11%	-3%	-6%
N#CC1=C(S)N(c2ccccc2)C2(CCCCC2)NC1=O	16	28µM*	-19%	?	?
Cc1ccc(/C=C/C(=O)c2ccc(C)cc2)cc1	1	-3%	-2%	?	6%
CCOC(=O)C1=C(CS(=O)(=O)c2ccc(F)c(C)c2)NC(=O)NC1c1ccccc1OC (centres undefined)	·	·	-4%	-2%	-10%
CCOc1cc(/C=C2/NC(=S)NC2=O)ccc1OCc1ccc([N+](=O)[O-])cc1	3	-19%	-17%	?	-1%
Cc1ccc(N2C(=O)CS(=O)(=O)C23C(=O)N(Cc2ccccc2F)c2ccccc23)cc1Cl (centres undefined)	·	·	-1%	4%	-15%
Fc1ccc2nc(Nc3nc4cc5c(cc4s3)OCCO5)sc2c1	-2	-11%	14µM*[quencher]	10µM*	-6%
CC(=O)Nc1c(S(=O)(=O)c2ccccc2)c2nc3ccccc3nc2n1Cc1ccccc1	0	12%	?	?	-6%
Fc1ccccc1NC(=S)Nc1cccc2cnccc12	-32*	22µM*	-16%	?	?
SMILES	Coupling enz	Sfp PPTase inh	Tau fluor counter	Tau ThT inhib	Tau FP inhib
COc1ccc2c(c1)O/C(=C\c1ccco1)C2=O	-2	4.5µM*	-14%	·	-1%
O=C(NC(=S)Nc1ncccn1)c1ccc(F)cc1	3	16µM*	·	·	·
O=[N+]([O-])c1cccc(-c2ccc(C(=S)N3CCN(c4ccccc4)CC3)o2)c1	0	13µM*	?	20µM*	?
CCOC(=O)c1cc(C#N)c(SCC(=O)c2cc(C#N)c(SC)nc2C)[nH]c1=O	8	32µM*	-17%	?	1%
C#CCCCO/N=C1/C[C@@H](O)[C@@H](O)[C@@H]2[C@@H]3C(=O)N(c4cccc(Oc5ccccc5)c4)C(=O)[C@H]3CC[C@@H]12	6	17%	-4%[11.6 µM]	-2%[11.5 µM]	1%[11.6 µM]
Cc1ccsc1/C=C/c1ccc2cccc(O)c2n1	-5	50µM*	?	?	3%
Cc1nnc(SCC(=O)NCc2ccco2)[nH]c1=O	-11	56µM*	-14%	?	-7%
CN1C(=O)/C(=C/c2ccc(O)c([N+](=O)[O-])c2)N(C)C1=S	10	?	-19%	4.5µM*	1%
COc1cc(C)c(C)cc1S(=O)(=O)Nc1cccc(-c2ccc(N3CCOCC3)nn2)c1	·	·	-6%	8%	3%
NC(=O)c1cc[n+](CC2=C(C(=O)[O-])N3C(=O)[C@@H](NC(=O)Cc4cccs4)[C@@H]3SC2)cc1	2	-11%	·	·	·
O=C1c2ccccc2-c2nc3ccccc3nc21	-7	3%	?	20µM*	?
CC1(C)Cc2nc3sc(C(=O)NCCCO)c(N)c3cc2CO1	0	79µM*	-12%	-13%	3%
Cc1ccc(CNC(=O)Cn2cc3c(n2)-c2c(oc(C(=O)N4CCOCC4)c2C)CC3)cc1	·	·	-5%	-5%	3%
CC(=O)Nc1nc2cc3c(cc2s1)OCO3	0	7%	5%	-5%	8%
Fc1cccc(CN2CCN(c3ncccn3)CC2)c1	-7	45µM*	-12%	-1%	-3%
Cc1cc2nc(-c3cccnc3SCC(=O)NCc3ccco3)[nH]c2cc1C	-11	40µM*	-13%	?	-14%
CC(C)c1ccc(-c2nc(N3CCCCC3)[nH]c(=O)c2C#N)cc1	4	9%	5%	2%	2%
CCOc1ccc2c(c1)n([O-])c1c([n+]2=O)CCCC1	-58*	20µM*	-22%	20µM*	?
O=C(N/N=C/c1ccc(-c2cccc([N+](=O)[O-])c2)o1)c1ccccc1O	1	?	?	8.9µM*	7%
CCN=c1scc(-c2ccco2)n1/N=C/c1ccc(OC)c(O)c1	-2	50µM*	16µM*[quencher]	10µM*	?
CSc1nn(CCc2ccncc2)c(=S)s1	-6	50µM*	0%	-2%	-1%
COc1ccc(OC)c2sc(N3CCN(C(=O)C(C)(C)C)CC3)nc12	·	·	-7%	-10%	2%
Cc1ccc(SC(CC(=O)c2ccc(C)cc2)C(=O)O)cc1 (centres undefined)	15	11µM*	-9%	?	-14%
O=C(CSc1nnc(CNC(=O)c2ccco2)o1)Nc1ccccc1C(F)(F)F	·	5%	·	·	·
COc1cccc(/C=C/C(=O)Nc2ccc3nc(N4CCN(C)CC4)cc(C)c3c2)c1OC	·	·	8.9µM*[quencher]	5µM*	8%
